Consider 49 compounds from PubChem BioAssay AID485364 (National Center for Advancing Translational Sciences (NCATS), 2010).

Molecules are shown by their SMILES. Screen size: about 360,000 compounds; about 11,000 (3.1%) were called active. Roughly 4% stayed inconclusive and do not appear here. The sample holds actives, similar compounds and a random draw of the others, so the mix is not that of the screen. Unmarked numbers belong to inactive results. Calls come from the whole dose curve; as a rule, active = well fitted inhibition curve with a large enough effect; inconclusive = small, poorly fitted or top-dose-only effect; inactive = no such curve, though single readings can be large or run the other way.
% is set by controls: 0 for no effect and ±100 for the full control effect; potency is the fitted concentration of half-maximal effect.

The target of the assay is Schistosoma mansoni thioredoxin glutathione reductase (TGR) (UniProt Q962Y6). Kind of assay: qHTS Assay for the Inhibitors of Schistosoma Mansoni Peroxiredoxins. Note: nearly all actives have a fitted effect of over 60% in size. Particulars: purified TGR, DTNB reduction, TNB absorbance 405 nm; series mostly up to 114 µM; activity change, negative = inhibition: at the top concentration. The method, boiled down:
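TGR 20 nM + NADPH 100 uM (dispensed conc.), cpd preinc 15 min RT; start with NADPH (500 uM addition) then DTNB (15 mM addition). Kinetic TNB absorbance, 405 nm filter. Four-parameter Hill fit across titration.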
A general note: qHTS replaces the single test concentration by a dilution series.
Turning to `CCN(CC)C(CNC(=O)CSc1nnnn1-c1cccc(F)c1)c1ccco1` (centres undefined), the “activity change, negative = inhibition” value is 0%.

For the compound `COc1cccc(N2CCN(S(=O)(=O)c3ccc4c(c3)CCCN4C(C)=O)CC2)c1`, the “activity change, negative = inhibition” value is -11.5%.

Consider `C=C(C)CNC(=S)Nc1ccc(S(=O)(=O)Nc2cnc3ccccc3n2)cc1`, for which the Potency was 11.2 µM (active).

On to `Oc1c(C(c2ccccn2)N2CCOCC2)ccc2cccnc12` (centres undefined), for which the Potency was 0.794 µM (active).

For the compound `Cc1cccc(OCCSc2nc3ccccc3n2CC(=O)N2CCCCC2)c1C`, the “activity change, negative = inhibition” value was -10.3%.

For `O=C(CCS(=O)(=O)c1ccccc1)Nc1nc2c(s1)CCCC2`, the Potency was 50.1 µM (active).

`Cc1ccc(S(=O)(=O)c2cn(Cc3ccccc3)c3cc(N4CCCC4)c(F)cc3c2=O)c(C)c1`: the “activity change, negative = inhibition” value is 7.14%.

For the compound `Cn1c(C(=O)N2CCC(C(N)=O)CC2)cc2c(=O)n(C)c3ccccc3c21`, the “activity change, negative = inhibition” value was -27.2%.

Regarding `O=C(NCc1ccco1)C(c1ccncc1)N(C(=O)Cn1nnc2ccccc21)c1ccccc1` (centres undefined), the “activity change, negative = inhibition” value is -2.1%.

On to `O=S(=O)(c1ccc(Br)cc1)c1nnn2c1nc(N1CCOCC1)c1sccc12`, for which the “activity change, negative = inhibition” value was 4.43%.

For `CCOc1ccc(CCNC(=O)c2cc3c(=O)n(C)c4ccccc4c3n2C)cc1`, the “activity change, negative = inhibition” value is -0.834%.

`COc1ccccc1-c1nnc(SCC(N)=O)o1`: the “activity change, negative = inhibition” value is -4.37%.

Consider `O=C(c1ccc2c(c1)N(Cc1ccc(Cl)cc1)C(=O)c1ccccc1S2(=O)=O)N1CCCCC1`, for which the “activity change, negative = inhibition” value is -0.822%.

On to `N#Cc1ccc(-c2cccs2)nc1SCc1ccc(Br)cc1`, for which the “activity change, negative = inhibition” value was -18.7%.

Consider `CC(=O)Nc1ccc(NS(=O)(=O)c2ccc3c(c2)NC(=O)CC(=O)N3)cc1`, for which the “activity change, negative = inhibition” value was 4.91%.

For `COc1ccc(C(=O)NC2CCCc3c2cnn3-c2cccc(C)c2C)c(OC)n1` (centres undefined), the “activity change, negative = inhibition” value was 2.99%.

`Cc1cccc(S(=O)(=O)c2cn(Cc3ccccc3)c3cc(N4CCOCC4)c(F)cc3c2=O)c1`: the “activity change, negative = inhibition” value was 1.91%.

Regarding `Cc1nnc(SCC(=O)NCc2ccccc2Cl)c2nn(-c3ccccc3)c(C)c12`, the “activity change, negative = inhibition” value is -12.2%.

As to `CC(=O)Nc1ccc(S(=O)(=O)NC2(C(F)(F)F)C(=O)Nc3c2c(=O)[nH]c(=O)n3Cc2ccccc2)cc1` (centres undefined), the “activity change, negative = inhibition” value was -3.62%.

As for `Clc1ccc2c(c1)C1=C(C(c3ccncc3)O2)C(c2ccc(Br)cc2)n2ncnc2N1` (centres undefined), the “activity change, negative = inhibition” value is 5.87%.

On to `O=C(CN1CCN(c2ccc(Cl)cc2)CC1)c1ccccc1`, for which the Potency was 17.8 µM (active).

For `CCC(CC)NC(=O)/C=C/c1cccc([N+](=O)[O-])c1`, the “activity change, negative = inhibition” value was -7.28%.

For `Cc1cc(C)n2nc(C(=O)NC(C)(C)C)nc2n1`, the “activity change, negative = inhibition” value is -8.16%.

For `Cc1ccc(NC(=O)c2cc(S(=O)(=O)NCCC3=CCCCC3)ccc2F)cc1C`, the “activity change, negative = inhibition” value was 0.318%.

`CCOc1ccc(C(=O)/C=C/c2cn(CC(O)CN3CCCCCC3)c3ccccc23)cc1` (centres undefined): the “activity change, negative = inhibition” value was 1.21%.

For `Cc1cc(C)n2nc(CNS(=O)(=O)c3c(F)c(F)c(F)c(F)c3F)nc2n1`, the Potency was 17.8 µM (active).

Consider `Cc1cnc(C(=O)Oc2cccc(Cl)c2Cl)cn1`, for which the Potency is 22.4 µM (active).

With `CCCOc1ccc(C2c3c(-c4ccccc4O)n[nH]c3C(=O)N2Cc2cccnc2)cc1` (centres undefined), the “activity change, negative = inhibition” value was -17.8%.

With `COc1ccccc1Nc1c2c(nc3ccc(NC(=O)/C=C/c4cc(OC)c(OC)c(OC)c4)cc13)CCCC2`, the “activity change, negative = inhibition” value was 0.0236%.

For the compound `Cn1nccc1C(=O)NC1CCCc2c1cnn2-c1ccccc1F` (centres undefined), the “activity change, negative = inhibition” value is -27.8%.

On to `Cc1ccc(NC(=O)C2CCCN2C(=O)OCc2ccccc2)cc1C` (centres undefined), for which the “activity change, negative = inhibition” value is -10.2%.

Turning to `O=C(Nc1nnc(C2CC(=O)N(c3ccc(Cl)cc3)C2)s1)c1ccco1` (centres undefined), the “activity change, negative = inhibition” value is 2.36%.

With `Cc1cc(C)cc(-n2c(SCC(=O)NCC3CCCO3)nc3c([nH]c4ccccc43)c2=O)c1` (centres undefined), the “activity change, negative = inhibition” value is 4.33%.

Regarding `COc1ccc(OC)c(CNC(=O)CN2C(=O)CCn3nc(-c4cn(C)c5ccccc45)cc32)c1`, the “activity change, negative = inhibition” value is -1.65%.

Take `CON(C)S(=O)(=O)c1ccc2c(c1)NC(=O)C1CCCN21` (centres undefined): the Potency was 12.6 µM (active).

For `CCc1ccccc1NC(=O)CSc1nc(C)c(C(=O)Nc2ccccc2)c(-c2ccc(Cl)cc2)c1C#N`, the “activity change, negative = inhibition” value is -0.637%.

Take `COC(=O)C1=C(c2ccc(F)cc2OCc2ccccc2)C[C@@H]2CC[C@H]1N2C(=O)NCc1ccc(OC)c(OC)c1`: the “activity change, negative = inhibition” value is -1.65%.

Consider `COc1ccc(CCN=C2SCC(=O)N2Cc2ccccc2)cc1OC`, for which the “activity change, negative = inhibition” value was 4.58%.

Take `CCc1ccc(NC(=O)NC(C)c2ccc3c(c2)OCO3)cc1` (centres undefined): the “activity change, negative = inhibition” value was -3.56%.

Consider `CC(=O)N(C1=C(Cl)C(=O)c2ccccc2C1=O)c1ccc(C(=O)O)cc1`, for which the Potency is 0.224 µM (active).

Regarding `O=C(/C=C/c1ccccc1)N1CCN(Cc2cc(=O)n3nc(-c4ccccc4F)sc3n2)CC1`, the “activity change, negative = inhibition” value was -0.0658%.

In the case of `COc1cc(C(=O)N2CCN(C(=O)COc3cccc(C)c3)CC2)cc(OC)c1OC`, the “activity change, negative = inhibition” value was 4.7%.

Take `Cc1ccccc1CNC(=O)CCc1cn(Cc2ccccc2C)c2ccccc12`: the “activity change, negative = inhibition” value was -3.66%.

`Cc1ccc(CNC(=O)C2(C(F)(F)F)C/C(=C\Cc3ccccc3)CCCO2)o1` (centres undefined): the Potency was 20 µM (active).

Consider `Cc1ccc(Cn2c(CNC(=O)Cc3cccc(C)c3)nc3cccnc32)cc1`, for which the “activity change, negative = inhibition” value was -0.581%.

In the case of `CCc1ccc(Nc2ncc3c(n2)CC(c2ccco2)CC3=O)cc1` (centres undefined), the Potency is 39.8 µM (active).

For the compound `CCOc1ccc(OCC)c(NC(=O)c2cc(C)nc3c2c(C)nn3-c2cccc(Cl)c2C)c1`, the “activity change, negative = inhibition” value is 4.25%.

As for `CC1CCN(S(=O)(=O)c2ccc3c(ccn3CCC(=O)NCc3ccc(N(C)C)cc3)c2)CC1`, the “activity change, negative = inhibition” value is 5.15%.

With `CCOC(=O)c1cc(-c2ccc(OC)c(S(=O)(=O)Nc3ccc(OC)cc3OC)c2)on1`, the “activity change, negative = inhibition” value is -0.0619%.
